Assay outcomes from PubChem BioAssay.
Only some compounds are listed: those with a hit (about 6.7% of all), similar ones and a draw of the others.
C_diff_growth – inhibitors of Clostridium difficile growth. Clostridium difficile clinical isolate growth, OD600, 24 h; stronger effect = lower value. growth activity, negative = inhibition, % at 16 µg/mL (by protocol). actives 0.25% (n = 86,000). AID 1259249;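 active = mean growth activity at or below -80% and every replicate also at or below -80%; inconclusive = mean at or below -80% but some replicate above -80%; inactive = mean growth activity above -80%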
T_cruzi_growth-1 – inhibitors of T. cruzi proliferation. T. cruzi beta-gal in NIH3T3, GalScreen luminescence, 90 h. inhibition, % at 8.34 µM. actives 5.9% (n = 77,000). AID 624255;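 active = mean inhibition above about 93%, with at least 55% of replicates each passing it, limit read from the data, passing the limit was not always enough; inconclusive = only one of those two conditions holds; inactive = neither condition holds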
Pf_Dd2_inh – blocks growth of Plasmodium falciparum Dd2 parasites; P. falciparum Dd2 growth, SYBR Green, 72 h; stronger effect = lower value; activity change, % at 10 µM; AID 1159554; actives 2.3% (n = 94,000); in the data active = activity change below about -80%; inconclusive = no clear call, values can overlap the other calls
T_cruzi_growth-2 – Trypanosoma cruzi proliferation inhibition | shares compounds with T_cruzi_growth-1 | T. cruzi beta-gal in NIH3T3, GalScreen luminescence, 90 h | inhibition, % at 8.35 µM | actives 72% (n = 5,600);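 active = mean replicate inhibition above about 95% and at least 55% of replicates individually reaching it, limit read from the data; inconclusive = only one of the two criteria is met; inactive = neither criterion is met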
T_cruzi_growth-3 – inhibitors of T. cruzi proliferation; T. cruzi beta-gal in NIH3T3, GalScreen luminescence, 90 h; inhibition, % at 2.09 µM; actives 21% (n = 5,600); shares compounds with T_cruzi_growth-1;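 active = mean inhibition above about 95%, with at least 55% of replicates also reaching it, limit read from the data; inconclusive = meets just one of the two conditions; inactive = meets neither condition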
3T3_cytotox – NIH/3T3 (mouse) viability loss. cytotoxicity (signal decrease), % at 8.35 µM. shares compounds with T_cruzi_growth-1. AID 651742. actives 14% (n = 5,600). NIH/3T3 viability, CellTiter-Glo ATP luminescence, 90 h;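 active = mean signal decrease across replicates above about 35% based on untreated-well scatter, with enough replicates individually passing, limit read from the data; inconclusive = no rule stated though some were filed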
3T3_cytotox_2 – cytotoxicity in mouse NIH/3T3 fibroblasts; shares compounds with T_cruzi_growth-1; NIH/3T3 viability, CellTiter-Glo ATP luminescence, 90 h; inhibition, % at 24.9 µM; actives 56% (n = 5,600);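 active = mean loss of cell viability signal at or above a set limit, and enough replicates individually reaching it; inconclusive = meets only the mean limit or only the replicate share; inactive = meets neither condition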
Numbers stand for hits; 0 = inactive; ? = inconclusive; - = not tested or not shown.

SMILES C_diff_growth T_cruzi_growth-1 Pf_Dd2_inh T_cruzi_growth-2 T_cruzi_growth-3 3T3_cytotox 3T3_cytotox_2
O=C(NC[C@@H]1CC[C@@H]2[C@@H](CN2Cc2cc(-c3ccccc3)on2)O1)c1ccc2c(c1)OCO2 0 - 0 - - - -
C[C@@H]1CCCCO[C@@H](CN(C)CC2CCCCC2)[C@@H](C)CN([C@@H](C)CO)C(=O)c2cc(NC(=O)Nc3ccc(F)cc3)ccc2O1 0 119 0 103 0 0 104
C[C@@H]1CCCCO[C@H](CN(C)S(=O)(=O)c2ccc(F)cc2)[C@@H](C)CN([C@H](C)CO)C(=O)c2cc(NC(=O)C3CCCCC3)ccc2O1 0 0 0 - - - -
Cn1cnc(CCNC(=O)C[C@@H]2CC[C@@H]3[C@H](COC[C@H](O)CN3C(=O)Nc3ccc(C(F)(F)F)cc3)O2)c1 0 107.2 0 0 0 0 0
C[C@H](CO)N1C[C@H](C)[C@H](CN(C)S(=O)(=O)c2cccs2)OCCCC[C@H](C)Oc2ccc(NS(=O)(=O)c3cccs3)cc2C1=O 0 0 0 - - - -
C[C@H]1CN([C@@H](C)CO)C(=O)c2c(c3ccccc3n2C)-c2ccccc2CO[C@H]1CN(C)Cc1ccc(C(F)(F)F)cc1 0 - ? - - - -
N#C[C@H]1[C@@H](c2ccc(C#CC3CCCCC3)cc2)[C@H](CO)N1S(=O)(=O)c1ccccc1 0 0 0 - - - -
C[C@@H]1CN([C@@H](C)CO)S(=O)(=O)c2ccc(C#CC3CC3)cc2O[C@H]1CN(C)C(=O)c1ccccc1 0 ? 0 ? 0 0 48
OC[C@@H]1[C@@H](c2ccc(-c3ccccc3F)cc2)[C@H]2CN(Cc3cccnc3)CCCCN12 0 97 0 0 0 ? 97
C[C@@H]1CCCCO[C@H](CN(C)S(=O)(=O)c2cccs2)[C@@H](C)CN([C@H](C)CO)C(=O)c2cc(NC(=O)Nc3ccc4c(c3)OCO4)ccc2O1 0 0 0 - - - -
C[C@H](CO)N1C[C@H](C)[C@H](CN(C)S(C)(=O)=O)Oc2c(NC(=O)Nc3ccc(F)cc3)cccc2C1=O 0 0 0 - - - -
CCOC(=O)N(C)C[C@H]1OCc2ccccc2-c2ccccc2C(=O)N([C@@H](C)CO)C[C@H]1C - 0 0 - - - -
C[C@H]1CN([C@@H](C)CO)S(=O)(=O)c2ccc(C#Cc3ccccn3)cc2O[C@@H]1CN(C)Cc1cccc(F)c1 0 126.5 0 97.9 0 0 69.9
COc1ccccc1-c1ccc([C@H]2[C@H](CO)N(C(C)=O)C23CN(C(C)=O)C3)cc1 0 - 0 - - - -
C[C@H](CO)N1C[C@H](C)[C@@H](CN(C)Cc2ccccc2)OCCCC[C@H](C)Oc2ccc(NC(=O)c3ccccc3)cc2C1=O 0 0 0 - - - -
CCCC#Cc1ccc2c(c1)O[C@@H](CN(C)S(C)(=O)=O)[C@@H](C)CN([C@@H](C)CO)S2(=O)=O 0 100.5 0 ? ? 0 58.4
CN(C)C(=O)c1ccc(-c2ccc([C@@H]3[C@@H](CO)N4CCCCN(CC5CC5)C[C@@H]34)cc2)cc1 0 0 0 - - - -
CO[C@H]1CN(C)C(=O)c2cc(NC(=O)c3cccc(Oc4ccccc4)c3)ccc2OC[C@@H](C)NC[C@@H]1C - 0 - - - - -
O=C([C@H]1[C@H](CO)[C@H]2Cn3c(ccc(-c4ccccc4)c3=O)[C@@H]1N2CCC(F)(F)F)N1CCCCC1 0 0 0 - - - -
CCC(=O)N1CCCCN2[C@H](C1)[C@@H](c1ccc(-c3cccc(C#N)c3)cc1)[C@@H]2CO 0 0 0 - - - -
O=C(Nc1cccc(F)c1)N[C@H]1CC[C@@H](CCn2cc(Cc3ccccc3)nn2)O[C@@H]1CO 0 0 0 - - - -
CCCN(C)C[C@H]1Oc2cc(-c3cccnc3)ccc2S(=O)(=O)N([C@H](C)CO)C[C@H]1C 0 0 0 - - - -
Cc1noc(C)c1NC(=O)N(C)C[C@@H]1Oc2ccc(N(C)C)cc2C(=O)N([C@H](C)CO)C[C@H]1C 0 106 0 0 0 0 0
COc1ccc(CN(C)C[C@H]2OCCCC[C@H](C)Oc3ccc(NC(=O)Nc4ccc5c(c4)OCO5)cc3C(=O)N([C@H](C)CO)C[C@H]2C)cc1 - 105 0 ? ? 0 78
Cc1ccc(S(=O)(=O)Nc2ccc3c(c2)C(=O)N([C@H](C)CO)C[C@@H](C)[C@H](CN(C)C(=O)Nc2ccc(F)cc2)OCCCC[C@H](C)O3)cc1 - 100 0 106 0 0 0
SMILES C_diff_growth T_cruzi_growth-1 Pf_Dd2_inh T_cruzi_growth-2 T_cruzi_growth-3 3T3_cytotox 3T3_cytotox_2
O=C(C1CCC1)N1CCCCN2[C@H](C1)[C@@H](c1ccc(C#CC3(O)CCCC3)cc1)[C@@H]2CO 0 0 0 - - - -
C[C@@H]1CN([C@H](C)CO)S(=O)(=O)c2ccc(C#CCN(C)C)cc2O[C@H]1CN(C)Cc1ccc2c(c1)OCO2 0 105 0 100 0 59 107
O=C(CN1CCOCC1)N1CCCCN2[C@H](C1)[C@@H](c1ccc(C#Cc3ccccc3)cc1)[C@@H]2CO 0 111.7 0 107.1 0 0 101.3
COCC(=O)Nc1ccc2c(c1)OC[C@H](C)N(CC1CC1)C[C@@H](C)[C@H](OC)CN(C)C2=O - 0 0 - - - -
Cc1ccc(S(=O)(=O)Nc2ccc3c(c2)CC(=O)N([C@@H](C)CO)C[C@@H](C)[C@@H](CN(C)S(C)(=O)=O)O3)cc1 0 0 0 - - - -
COCC(=O)N[C@@H]1CC[C@H](CC(=O)NCc2ccccc2OC)O[C@@H]1CO - 0 0 - - - -
C/C=C/c1ccc([C@@H]2[C@@H](C#N)N(c3ncc(CC)s3)[C@H]2CO)cc1 0 102 0 96 0 0 53
C[C@@H]1CN([C@H](C)CO)C(=O)c2cc(NS(C)(=O)=O)ccc2O[C@@H](C)CCCCO[C@H]1CN(C)Cc1ccc(C(F)(F)F)cc1 0 116 0 107 108 0 98
C[C@@H]1CCCCO[C@H](CN(C)C(=O)Nc2ccc(C(F)(F)F)cc2)[C@H](C)CN([C@H](C)CO)C(=O)c2cc(NC(=O)C3CCCCC3)ccc2O1 0 0 0 - - - -
C[C@H]1CN([C@@H](C)CO)C(=O)c2cccc(NC(=O)c3nc4ccccc4s3)c2O[C@H]1CN(C)Cc1ccc(Oc2ccccc2)cc1 0 0 0 - - - -
C[C@@H]1CCCCO[C@@H](CN(C)Cc2ccc(C(=O)Nc3ccccc3N)cc2)[C@@H](C)CN([C@H](C)CO)C(=O)c2cc(NS(=O)(=O)c3ccc(Cl)cc3)ccc2O1 0 - ? - - - -
COc1ccc(-c2ccc([C@H]3[C@@H](CO)N4CCCCN(S(=O)(=O)c5cccs5)C[C@@H]34)cc2)cc1 0 107.4 0 116.3 0 0 0
CO[C@@H]1CN(C)C(=O)c2ccc(NC(=O)Nc3ccccc3F)cc2OC[C@@H](C)N(Cc2ccccc2F)C[C@H]1C - 116.7 -90.3 106.4 111.0 0 0
COc1ccccc1NC(=O)N(C)C[C@H]1OCc2ccccc2-c2c(n(C)c3ccccc23)C(=O)N([C@@H](C)CO)C[C@H]1C - 0 0 - - - -
COc1ccc(NC(=O)Nc2ccc3c(c2)CC(=O)N([C@@H](C)CO)C[C@@H](C)[C@H](CN(C)C(=O)Nc2ccc(C(F)(F)F)cc2)O3)cc1 0 0 0 - - - -
COC(=O)[C@@H]1[C@@H](CO)[C@@H]2Cn3c(ccc(-c4ccccc4)c3=O)[C@@H]2N1S(C)(=O)=O 0 0 0 - - - -
